Reference: PubChem BioAssay (EPA / NIEHS)
Active and inactive are the calls of the source. Rule for the calls: active = hit-call score of the fitted dose curve at least 0.9, where 1 is the maximum; inactive = score below 0.9.

What was measured:
[1] = ATG_GLI_CIS: Attagene CIS-FACTORIAL HepG2 Assay for human Zinc Finger Protein GLI1 (AID 2282945); conditions: HepG2, Attagene cis-factorial reporter mRNA, GLI element; actives raise or lower the signal
Procedure, shortened: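 HepG2 cells transiently transfected with cis-promoter multiplexed reporter units report endogenous transcription factor activity. After 24 h chemical exposure, reporter mRNA was quantified by RT-PCR, 6-FAM labelling, HpaI digestion and capillary electrophoresis, with bidirectional fitting against DMSO.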

[2] = ATG_GRE_CIS: Attagene CIS-FACTORIAL HepG2 Assay for human Glucocorticoid Response Elements (GRE) (AID 2282947); conditions: HepG2 GRE cis-reporter, Attagene multiplex mRNA; actives raise or lower the signal
Procedure, shortened: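 HepG2 cells transiently transfected with multiple cis-promoter reporter units measure endogenous TF activity; 24 h compound exposure. Reporter mRNA quantified by RT-PCR, FAM labelling, HpaI digestion and capillary electrophoresis; bidirectional fit vs DMSO baseline.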

[3] = ATG_ISRE_CIS: Attagene CIS-FACTORIAL HepG2 Assay for human Interferon Regulatory Factor 1 (IRF1) binding to an Interferon-Stimulated Response Element (ISRE) (AID 2282948); conditions: HepG2 ISRE cis-reporter (Attagene), mRNA transcription readout; actives raise or lower the signal
Procedure, shortened: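 HepG2 cells transiently transfected with multiplexed cis-promoter reporter units; after 24 h compound exposure, reporter mRNA quantified by RT-PCR, FAM labelling, HpaI digestion and capillary electrophoresis. Bidirectional fit versus DMSO baseline.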

[4] = ATG_M_32_CIS: Attagene CIS-FACTORIAL HepG2 Assay for M32 Transcription Factor (Internal Marker) (AID 2282949); conditions: HepG2 Attagene cis-factorial M32 reporter, mRNA; actives raise or lower the signal;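 note: background control marker of the multiplexed CIS panel rather than a real target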
Procedure, shortened: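 Internal background marker read-out: RT-PCR/capillary electrophoresis fluorescence of reporter transcripts from transiently transfected HepG2 cells after 24 h chemical exposure. Activity fitted bidirectionally relative to DMSO negative control.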

[5] = ATG_M_06_CIS: Attagene CIS-FACTORIAL HepG2 Assay for M06 Transcription Factor (Internal Marker) (AID 2282950); conditions: HepG2 Attagene CIS-FACTORIAL M06 internal marker reporter; actives raise or lower the signal
Procedure, shortened: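 Serves as a background control readout. Transfected HepG2 exposed to compounds for 24 h, then reporter transcripts quantified by fluorescent RT-PCR and capillary electrophoresis. Both directions fitted against DMSO baseline.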

[6] = biological target: Hypoxia-inducible factor 1-alpha (Homo sapiens) (UniProt Q16665); test: ATG_HIF1a_CIS: Attagene CIS-FACTORIAL HepG2 Assay for human Hypoxia Inducible Factor 1 (HIF1A) (AID 2282951); conditions: HepG2 Attagene cis-factorial HIF1a reporter transcription; actives raise or lower the signal
Procedure, shortened: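 HepG2 cells transiently transfected with multiplexed cis-promoter reporter units; reporter mRNA read 24 h after dosing by RT-PCR, 6-FAM primer-extension labelling, HpaI digestion and capillary electrophoresis. Bidirectional fit versus DMSO baseline.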

[7] = biological target: Hepatocyte nuclear factor 6 (Homo sapiens) (UniProt Q9UBC0); test: ATG_HNF6_CIS: Attagene CIS-FACTORIAL HepG2 Assay for human Hepatocyte Nuclear Factor 6 (HNF6) (AID 2282952); conditions: HepG2 Attagene cis-factorial HNF6 reporter transcription; actives raise or lower the signal
Procedure, shortened: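 HepG2 cells transiently transfected with cis-element-driven multiplexed reporter units measuring endogenous transcription factor activity. After 24 h exposure, reporter mRNA quantified by RT-PCR, FAM-labelled fragments and capillary electrophoresis; bidirectional fitting versus DMSO.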

[8] = biological target: Heat shock factor protein 1 (Homo sapiens) (UniProt Q00613); test: ATG_HSE_CIS: Attagene CIS-FACTORIAL HepG2 Assay for human Heat Shock Transcription Factor 1 (HSE) (AID 2282953); conditions: HepG2 HSE cis-reporter, Attagene RNA transcription; actives raise or lower the signal
Procedure, shortened: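 Endogenous transcription factor activity in transiently transfected HepG2, read as reporter mRNA by RT-PCR with fluorescent capillary electrophoresis after 24 h. Gain or loss of signal fitted versus DMSO baseline.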

[9] = ATG_MRE_CIS: Attagene CIS-FACTORIAL HepG2 Assay for human Metal Responsive Element (MRE) (AID 2282954); conditions: HepG2 MRE cis-reporter transcription, Attagene multiplex; actives raise or lower the signal
Procedure, shortened: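 HepG2 cells transiently transfected with multiple cis-element reporter units measure endogenous MTF1-driven transcription. After 24 h compound exposure, reporter mRNA is quantified by RT-PCR with 6-FAM labelling, HpaI digestion and capillary electrophoresis; bidirectional fits versus DMSO.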

[10] = ATG_PBREM_CIS: Attagene CIS-FACTORIAL HepG2 Assay for human Phenobarbital-responsive Enhancer Module (PBREM) (AID 2282955); conditions: HepG2 PBREM cis-reporter, Attagene multiplexed transcription; actives raise or lower the signal
Procedure, shortened: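 HepG2 cells transiently transfected with multiple cis-regulated reporter transcription units; endogenous factor activity at the PBREM element measured as reporter mRNA 24 h after dosing, via RT-PCR and capillary electrophoresis of fluorescent fragments; bidirectional fitting versus DMSO.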

[11] = biological target: Paired box protein Pax-6 (Homo sapiens) (UniProt P26367); test: ATG_Pax6_CIS: Attagene CIS-FACTORIAL HepG2 Assay for human Paired Box 6 (PAX6) (AID 2282956); conditions: HepG2 CIS-FACTORIAL PAX6 reporter transcription, RNA readout; actives raise or lower the signal
Procedure, shortened: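 HepG2 cells transiently transfected with multiplexed cis-promoter reporter units (endogenous TF activity) were dosed for 24 h. Reporter mRNA was quantified by RT-PCR, 6-FAM labeling, HpaI digestion and capillary electrophoresis; bidirectional fitting versus DMSO baseline.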

[12] = ATG_PXRE_CIS: Attagene CIS-FACTORIAL HepG2 Assay for human Pregnane X Receptor Element (PXRE) (AID 2282957); conditions: HepG2 Attagene CIS-FACTORIAL PXRE reporter, mRNA; actives raise or lower the signal
Procedure, shortened: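 HepG2 cells transiently transfected with cis-element-driven multiplexed reporter units; after 24 h chemical exposure, reporter mRNA measured by RT-PCR, 6-FAM labelling, HpaI digestion and capillary electrophoresis. Bidirectional fitting relative to DMSO.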

[13] = ATG_PPRE_CIS: Attagene CIS-FACTORIAL HepG2 Assay for human Peroxisome Proliferator-activated Response Element (PPRE) (AID 2282958); conditions: HepG2 PPRE cis-element reporter, Attagene transcription factor profiling; actives raise or lower the signal
Procedure, shortened: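 HepG2 cells transiently transfected with multiplexed cis-element reporter units measure endogenous transcription factor activity. After 24 h compound exposure, reporter mRNA is quantified by RT-PCR, 6-FAM labeling, HpaI digestion and capillary electrophoresis; bidirectional fits are made against DMSO baseline.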

[14] = ATG_RORE_CIS: Attagene CIS-FACTORIAL HepG2 Assay for human RAR-related Orphan Receptor Element (RORE) (AID 2282959); conditions: HepG2 Attagene cis-factorial RORE reporter, mRNA; actives raise or lower the signal
Procedure, shortened: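 HepG2 cells transiently transfected with multiple cis-element reporter transcription units, exposed to chemical for 24 h. Reporter mRNA quantified by RT-PCR, 6-FAM primer-extension labeling, HpaI digestion and capillary electrophoresis; bidirectional fit versus DMSO baseline.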

[15] = ATG_Sox_CIS: Attagene CIS-FACTORIAL HepG2 Assay for human SRY-box transcription factor (SOX) (AID 2282960); conditions: HepG2 Attagene cis-factorial SOX reporter, mRNA; actives raise or lower the signal
Procedure, shortened: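 HepG2 cells transiently transfected with cis-element-driven multiple reporter transcription units, dosed 24 h; reporter mRNA measured by RT-PCR, FAM labelling, HpaI digestion and capillary electrophoresis. Bidirectional fit versus DMSO baseline.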

[16] = biological target: Transcription factor Sp1 (Homo sapiens) (UniProt P08047); test: ATG_Sp1_CIS: Attagene CIS-FACTORIAL HepG2 Assay for human Specificity Protein 1 (Sp1) (AID 2282961); conditions: HepG2 Sp1 cis-reporter transcription, actives raise or lower the signal
Procedure, shortened: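 HepG2 cells transiently transfected with multiple reporter transcription units driven by cis-regulatory elements; Sp1-responsive reporter mRNA measured 24 h after dosing by RT-PCR and capillary electrophoresis fluorescence, fitted bidirectionally against DMSO baseline.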

[17] = ATG_SREBP_CIS: Attagene CIS-FACTORIAL HepG2 Assay for human Sterol Regulatory Element Binding (SREBP) (AID 2282962); conditions: HepG2 Attagene cis-factorial SREBP reporter, mRNA; actives raise or lower the signal
Procedure, shortened: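 HepG2 cells transiently transfected with multiplexed cis-element reporter units report endogenous transcription factor activity. After 24 h of chemical exposure, reporter mRNA was quantified by RT-PCR, 6-FAM labelling, HpaI digestion and capillary electrophoresis; bidirectional fits used DMSO as baseline.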

[18] = biological target: Signal transducer and activator of transcription 3 (Homo sapiens) (UniProt P40763); test: ATG_STAT3_CIS: Attagene CIS-FACTORIAL HepG2 Assay for human Signal Transducer and Activator of Transcription 3 (STAT3) (AID 2282963); conditions: HepG2, Attagene cis-factorial STAT3 reporter transcription; actives raise or lower the signal
Procedure, shortened: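 HepG2 cells transiently transfected with cis-element-driven multiple reporter transcription units; after 24 h chemical exposure, reporter mRNA measured by RT-PCR, 6-FAM primer-extension labelling, HpaI digestion and capillary electrophoresis. Bidirectional fitting versus DMSO baseline.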

[19] = ATG_TA_CIS: Attagene CIS-FACTORIAL HepG2 Assay for human TA Basal Promoter (AID 2282964); conditions: HepG2 Attagene CIS-factorial TA basal promoter reporter; actives raise or lower the signal
Procedure, shortened: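 Background-control readout: TA basal promoter reporter mRNA, fitted in both directions relative to DMSO. Measured by RT-PCR and capillary electrophoresis 24 hours after treating HepG2 human liver cells transiently carrying multiplexed cis-regulated reporter constructs.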

Measured: AC50

Transcription factor Sp1 (Homo sapiens), sequence (P08047 whole entry, looked up): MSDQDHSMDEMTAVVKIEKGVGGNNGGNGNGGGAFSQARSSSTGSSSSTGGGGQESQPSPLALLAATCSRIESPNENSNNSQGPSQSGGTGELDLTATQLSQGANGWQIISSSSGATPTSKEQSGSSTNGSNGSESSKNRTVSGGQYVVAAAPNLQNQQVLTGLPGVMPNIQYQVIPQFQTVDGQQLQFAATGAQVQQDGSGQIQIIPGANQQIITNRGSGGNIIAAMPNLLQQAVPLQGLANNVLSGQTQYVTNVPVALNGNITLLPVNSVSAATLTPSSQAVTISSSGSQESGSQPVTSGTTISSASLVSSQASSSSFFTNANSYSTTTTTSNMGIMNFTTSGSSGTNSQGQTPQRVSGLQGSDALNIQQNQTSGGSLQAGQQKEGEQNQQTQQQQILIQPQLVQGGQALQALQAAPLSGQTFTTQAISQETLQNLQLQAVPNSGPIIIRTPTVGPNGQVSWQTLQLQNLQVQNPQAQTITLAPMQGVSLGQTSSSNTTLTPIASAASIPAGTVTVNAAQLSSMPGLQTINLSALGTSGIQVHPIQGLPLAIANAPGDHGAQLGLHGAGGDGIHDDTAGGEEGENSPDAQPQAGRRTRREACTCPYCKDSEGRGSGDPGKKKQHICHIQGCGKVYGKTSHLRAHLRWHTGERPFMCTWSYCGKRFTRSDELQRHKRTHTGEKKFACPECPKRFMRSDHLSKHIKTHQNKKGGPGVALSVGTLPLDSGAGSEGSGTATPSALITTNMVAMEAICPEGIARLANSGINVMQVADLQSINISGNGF
Paired box protein Pax-6 (Homo sapiens), sequence (P26367 whole entry, looked up): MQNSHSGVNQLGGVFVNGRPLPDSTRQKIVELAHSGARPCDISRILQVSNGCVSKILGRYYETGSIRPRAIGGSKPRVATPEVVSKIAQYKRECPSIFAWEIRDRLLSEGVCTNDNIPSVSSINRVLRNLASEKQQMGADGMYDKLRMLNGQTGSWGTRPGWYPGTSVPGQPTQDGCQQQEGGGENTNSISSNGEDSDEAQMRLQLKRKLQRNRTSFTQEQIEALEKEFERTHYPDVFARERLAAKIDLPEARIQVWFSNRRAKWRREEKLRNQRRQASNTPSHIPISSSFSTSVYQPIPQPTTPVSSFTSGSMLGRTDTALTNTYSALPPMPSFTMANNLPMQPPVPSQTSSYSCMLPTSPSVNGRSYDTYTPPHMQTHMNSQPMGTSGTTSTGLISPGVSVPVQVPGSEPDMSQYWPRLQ
Signal transducer and activator of transcription 3 (Homo sapiens), sequence (P40763 whole entry, looked up): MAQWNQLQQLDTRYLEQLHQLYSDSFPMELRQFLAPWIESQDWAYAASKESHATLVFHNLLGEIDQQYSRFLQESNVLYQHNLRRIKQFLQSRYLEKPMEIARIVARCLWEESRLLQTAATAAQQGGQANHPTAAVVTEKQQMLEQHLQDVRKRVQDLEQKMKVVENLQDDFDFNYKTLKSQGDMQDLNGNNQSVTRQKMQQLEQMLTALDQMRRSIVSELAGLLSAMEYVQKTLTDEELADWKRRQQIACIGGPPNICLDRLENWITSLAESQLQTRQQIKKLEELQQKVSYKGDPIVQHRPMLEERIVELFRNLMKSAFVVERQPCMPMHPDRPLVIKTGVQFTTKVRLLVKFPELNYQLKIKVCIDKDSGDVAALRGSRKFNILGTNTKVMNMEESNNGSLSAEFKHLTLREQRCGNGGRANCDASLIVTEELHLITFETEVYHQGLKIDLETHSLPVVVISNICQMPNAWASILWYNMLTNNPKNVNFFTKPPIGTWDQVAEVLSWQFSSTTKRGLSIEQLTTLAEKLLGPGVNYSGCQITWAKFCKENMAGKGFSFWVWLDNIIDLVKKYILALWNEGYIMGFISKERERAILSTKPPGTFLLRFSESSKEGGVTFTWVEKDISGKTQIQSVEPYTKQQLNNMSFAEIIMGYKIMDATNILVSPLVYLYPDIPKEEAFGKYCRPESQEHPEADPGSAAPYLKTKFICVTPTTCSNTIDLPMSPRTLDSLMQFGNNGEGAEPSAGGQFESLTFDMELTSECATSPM
Heat shock factor protein 1 (Homo sapiens), sequence (Q00613 whole entry, looked up): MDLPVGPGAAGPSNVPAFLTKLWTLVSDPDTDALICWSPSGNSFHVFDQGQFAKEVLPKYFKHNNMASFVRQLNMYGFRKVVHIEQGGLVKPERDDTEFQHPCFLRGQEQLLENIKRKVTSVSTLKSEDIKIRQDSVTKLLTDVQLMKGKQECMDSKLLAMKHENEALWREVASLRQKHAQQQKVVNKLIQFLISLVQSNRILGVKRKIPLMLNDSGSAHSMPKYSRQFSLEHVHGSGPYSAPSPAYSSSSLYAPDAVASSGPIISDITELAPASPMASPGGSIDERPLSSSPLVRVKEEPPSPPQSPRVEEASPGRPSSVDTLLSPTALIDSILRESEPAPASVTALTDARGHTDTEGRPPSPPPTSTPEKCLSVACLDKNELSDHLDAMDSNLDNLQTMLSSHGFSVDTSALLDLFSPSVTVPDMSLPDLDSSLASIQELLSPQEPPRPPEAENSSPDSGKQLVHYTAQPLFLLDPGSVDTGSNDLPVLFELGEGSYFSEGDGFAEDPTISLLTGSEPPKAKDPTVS
Hypoxia-inducible factor 1-alpha (Homo sapiens), sequence (Q16665 whole entry, looked up): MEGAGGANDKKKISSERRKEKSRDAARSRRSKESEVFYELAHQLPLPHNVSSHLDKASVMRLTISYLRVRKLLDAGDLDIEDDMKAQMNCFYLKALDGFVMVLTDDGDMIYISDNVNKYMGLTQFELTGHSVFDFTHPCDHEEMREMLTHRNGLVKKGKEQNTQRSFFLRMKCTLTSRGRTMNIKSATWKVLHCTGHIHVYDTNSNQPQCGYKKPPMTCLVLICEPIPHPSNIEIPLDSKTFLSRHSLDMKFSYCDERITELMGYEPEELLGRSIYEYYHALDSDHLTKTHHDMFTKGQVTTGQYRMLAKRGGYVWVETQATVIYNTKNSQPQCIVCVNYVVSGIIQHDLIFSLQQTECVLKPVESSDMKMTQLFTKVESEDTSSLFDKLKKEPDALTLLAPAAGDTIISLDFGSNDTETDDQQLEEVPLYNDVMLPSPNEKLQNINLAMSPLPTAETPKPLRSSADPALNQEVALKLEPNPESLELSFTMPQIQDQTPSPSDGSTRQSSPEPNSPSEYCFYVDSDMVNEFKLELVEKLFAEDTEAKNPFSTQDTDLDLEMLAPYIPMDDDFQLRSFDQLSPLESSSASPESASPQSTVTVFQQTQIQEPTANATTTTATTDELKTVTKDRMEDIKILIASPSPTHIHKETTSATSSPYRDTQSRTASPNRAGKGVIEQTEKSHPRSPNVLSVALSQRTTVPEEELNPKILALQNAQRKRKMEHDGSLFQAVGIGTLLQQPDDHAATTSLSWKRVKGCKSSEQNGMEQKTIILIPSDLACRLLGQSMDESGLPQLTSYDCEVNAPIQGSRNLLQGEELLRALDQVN
Hepatocyte nuclear factor 6 (Homo sapiens), sequence (Q9UBC0 whole entry, looked up, the tested form may be a part): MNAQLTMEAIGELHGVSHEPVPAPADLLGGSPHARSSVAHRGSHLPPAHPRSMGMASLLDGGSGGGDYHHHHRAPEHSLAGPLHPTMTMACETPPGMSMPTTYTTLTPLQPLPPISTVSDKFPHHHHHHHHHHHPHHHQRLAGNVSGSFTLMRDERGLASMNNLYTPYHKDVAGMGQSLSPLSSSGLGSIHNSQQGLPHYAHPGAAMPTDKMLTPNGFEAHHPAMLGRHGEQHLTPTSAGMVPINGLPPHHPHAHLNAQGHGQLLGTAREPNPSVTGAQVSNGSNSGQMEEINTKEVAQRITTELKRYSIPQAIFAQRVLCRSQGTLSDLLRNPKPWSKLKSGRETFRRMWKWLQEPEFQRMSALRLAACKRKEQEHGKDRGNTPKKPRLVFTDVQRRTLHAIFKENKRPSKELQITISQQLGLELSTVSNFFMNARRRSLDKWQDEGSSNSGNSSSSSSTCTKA

CCCCC(CC)C(=O)OCCOCCOCCOC(=O)C(CC)CCCC (stereo not given)
active: [12] 27.5 µM
inactive: [1] | [2] | [3] | [4] | [5] | [6] | [7] | [8] | [9] | [10] | [11] | [13] | [14] | [15] | [16] | [17] | [18] | [19]

OC[C@H]1O[C@@H]2O[C@H]3[C@H](O)[C@@H](O)[C@@H](O[C@H]4[C@H](O)[C@@H](O)[C@@H](O[C@H]5[C@H](O)[C@@H](O)[C@@H](O[C@H]6[C@H](O)[C@@H](O)[C@@H](O[C@H]7[C@H](O)[C@@H](O)[C@@H](O[C@H]1[C@H](O)[C@H]2O)O[C@@H]7CO)O[C@@H]6CO)O[C@@H]5CO)O[C@@H]4CO)O[C@@H]3CO
active: [12] 18.4 µM
inactive: [1] | [2] | [3] | [4] | [5] | [6] | [7] | [8] | [9] | [10] | [11] | [14] | [15] | [16] | [17] | [18] | [19]

CC[C@H](C)C(=O)O[C@H]1C[C@H](O)C=C2C=C[C@H](C)[C@H](CC[C@@H](O)C[C@@H](O)CC(=O)O)[C@H]21
active: [12] 48.1 µM
inactive: [1] | [2] | [3] | [4] | [5] | [6] | [7] | [8] | [9] | [11] | [13] | [14] | [15] | [16] | [17] | [18] | [19]
